# Tgondii IFNg = inhibitors of Toxoplasma gondii growth with IFN-gamma | Toxoplasma gondii growth in IFN-gamma-treated host cells; stronger effect = lower value | activity change, negative = inhibition, % (test concentration not listed) | actives 3.8% (n = 69,000); in the data active = activity change below about -70%, passing the limit was not always enough;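 note: host cells are HeLa cells infected with Toxoplasma gondii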
# An asterisk follows results filed as active; i = inactive; ! = not active in a repeat. This is one part of a sample in which hits are shown more often than they occur.
SMILES,Tgondii IFNg
Cc1ccc(S(=O)(=O)n2c(N)nc3ccccc32)cc1,17.8
CC(=O)Nc1sc2c(c1C#N)CCc1ccccc1-2,-89.7*
N#Cc1nc(-c2ccc(C(F)(F)F)cc2)oc1N,-95.9*
O=C(COc1ccccn1)N1CC(=O)N(CCc2ccccc2)C(=O)C1,6.0
CC(C)C(=O)N1CCCC1c1nc(N(C)C)ncc1-c1ccc(Cl)cc1 (centres undefined),-4.5
NCCc1cccc(-c2cc(NCCO)nc3[nH]ccc23)c1,-10.1
C=CCOCC1c2nnn(C)c2CCN1Cc1cnn(C)c1 (centres undefined),34.6
Cc1ccc(C(=O)N(CC(=O)NC2CCCC2)Cc2ccc3c(c2)OCO3)s1,-1.3
c1csc(-c2[nH]ncc2-c2ccnc(N3CCOCC3)n2)c1,-106.0*
CCn1c(-c2cc(NC(=O)c3ccncc3)n[nH]2)cc2c(OC)cccc21,-103.0*
CCOc1ccccc1NC(=O)c1c(O)c2cccnc2n(-c2ccccc2)c1=O,60.7
CCC(C(=O)N1CCC(C)(C(=O)NCc2ccc(F)cc2F)CC1)c1ccccc1 (centres undefined),-3.6
CN1CCOCC2(CCCN(C(=O)Cc3ccsc3)C2)C1 (centres undefined),2.6
Cc1c(Cl)cccc1S(=O)(=O)NCCc1nnc(SCc2ccccc2)n1C,-54.4
COc1ncc(C(=O)N2CCOC(c3ccc(Cl)c(Cl)c3)C2)cn1 (centres undefined),-15.0
COc1cccc(C)c1C(=O)N1CCOC(c2ccc(Cl)c(Cl)c2)C1 (centres undefined),-77.0*
COc1ccc(NC(=O)c2ccc(-n3c(C)ccc3C)cc2)c(OC)c1,13.8
CC(C)(C)CC(C)(C)c1ccc(OCCOCC[N+](C)(C)Cc2ccccc2)cc1,-78.0*!
O=C(NCc1cccnc1)[C@H]1C[C@@H]2CN(c3ncc(F)cn3)C[C@H]1O2,2.8
Cc1ccc(C(=O)NCCCNC(=O)c2ccc(-c3ccc(Cl)c(Cl)c3)o2)cn1,-60.0
CC(C(=O)N1CCOCC1)N1CCC(N2CCCCC2)CC1 (centres undefined),-26.4
Cc1cccnc1N1CCN(C(=O)c2cn(CC3CCCNC3)nn2)CC1 (centres undefined),1.9
C[C@H](Nc1cc(NS(=O)(=O)N2CCC2)nc(SCc2cccc(F)c2F)n1)[C@@H](O)CO,23.1
CC(C)C(NC(=O)c1cc(-c2ccncc2)c2cnccc2n1)c1cccs1 (centres undefined),-87.3*
CC(C)(C)c1ccc(-c2nc3ccccc3[nH]2)cc1,-86.9*
SMILES,Tgondii IFNg
Cc1ncsc1C(=O)N1CC2(CCCC2)c2cc(-c3ccc(C(N)=O)cc3)ccc21,-5.4
COc1cc(CNC(=O)C2(C)CCN(C(=O)Cc3ccc(C)cc3)CC2)cc(OC)c1,37.5
O=C(CN1CCc2[nH]nc(-c3ccccc3F)c2C1)N1C2CCC1c1snnc1C2 (centres undefined),-50.9
CC(=O)c1ccccc1-c1ccccc1C(=O)NC(C)C,-44.7
C[C@]12C[C@H](O)[C@H]3[C@@H](CCC4=CC(=O)CC[C@@]43C)[C@@H]1CC[C@@H]2C(=O)CO,-13.3
CCCCc1c(C)[nH]c2ccccc2c1=O,-99.1*
COc1ccc(CC(=O)N2CCC3(CC2)Nc2ccc(C)c(C)c2-n2cccc23)cc1,68.4
COc1cccc(CC(=O)NC(c2cc(=O)n3[nH]c(-c4ccccn4)cc3n2)C(C)C)c1 (centres undefined),1.5
Fc1ccc(Cn2ncc3c2CN(c2nnnn2-c2ccccc2)C3)cc1,-10.5
COC(=O)c1ccc(C)cc1NC(=O)Nc1ccc(-c2nc(-c3ccc(C)cc3C)co2)cc1,-32.3
COc1ccc(C#Cc2cccc(-c3nc(C(=O)N4CCN(Cc5ccccc5)CC4)cc4c3[C@@H](CCO)N(S(=O)C(C)(C)C)C4)c2)cc1OC (some centres undefined),-48.2
COc1ccc(-c2nnc(-c3nc(NCc4ccccc4)c4ccccc4n3)o2)cc1,-68.5
Cc1ncccc1NC(=O)c1ccc2nnc(C3CCN(C(C)C)C3)n2c1 (centres undefined),22.9
Cc1oc(-c2ccc(C(=O)NCCC(C)C)cc2)nc1CN1CCN(c2ccccc2)CC1,-37.8
CCOC(=O)c1cc(C2CC2)nc2c1c(=O)n(Cc1nc(-c3ccccc3C)oc1C)c(=O)n2C,8.4
c1ccc(-n2nccc2CN2CCc3[nH]cnc3C2c2cccnc2)cc1 (centres undefined),8.2
Cc1ccc2c(c1)C(=O)CC1(CCN(C(=O)C3CCCC3)CC1)O2,-4.2
CC1=Nc2ccc(-c3ccccc3)cc2C1(C)C,-98.9*
Cc1nc(C)c(C(=O)N2Cc3cnc(CC(C)C)nc3C2)s1,-2.8
Cc1c(NCc2cccnc2)cccc1C(=O)NCCN1CCCC(O)C1 (centres undefined),36.6
Cc1ccc(S(=O)(=O)NCc2ccccc2)cc1,14.4
CCC(=O)N1CCCC(c2cc(C(F)(F)F)c3c(=O)n(C)c(=O)n(C)c3n2)C1 (centres undefined),-78.6*
COc1cc(C)ccc1S(=O)(=O)N1CCC2(CCN(C)C2)CC1,-15.4
Cc1ccc(C)n1CCN1CCN(C(=O)c2cccc(C(F)(F)F)c2)CC1,-50.4
COc1ccc(S(=O)(=O)N2CC3CCC2C3Oc2cccnc2)cc1 (centres undefined),-4.4
